Test results published in ChEMBL document CHEMBL3433997, “St. Jude Leishmania screening dataset” (2016).

Assays:
Assay type in all cases: functional
[1] = molecular target: Solute carrier family 2, facilitated glucose transporter member 1 (Homo sapiens) (UniProt P11166); assay: ST_JUDE_LEISH: Cytotoxicity at 2uM final concentration against transgenic Leishmania Mexicana promastigotes LmGLUT1 that are glucose transport deficient and complemented with the human glucose transporter GLUT1. Activity is measured by DNA content using SYBR green in vitro
[2] = molecular target: Hexose transporter 1 (Plasmodium falciparum) (UniProt O97467); assay: ST_JUDE_LEISH: Cytotoxicity at 2uM final concentration against transgenic Leishmania Mexicana promastigotes LmPfHT that are glucose transport deficient and complemented with the Plasmodium falciparum hexose transporter. Activity is measured by DNA content using SYBR green in vitro
[3] = molecular target: Glucose transporter (Leishmania mexicana) (UniProt O61059); assay: ST_JUDE_LEISH: Cytotoxicity at 2uM final concentration against transgenic Leishmania Mexicana promastigotes LmGT2 that are glucose transport deficient and complemented with the L. Mexicana glucose transporter 2. Activity is measured by DNA content using SYBR green in vitro

Chain of Solute carrier family 2, facilitated glucose transporter member 1 (Homo sapiens) (P11166 whole entry): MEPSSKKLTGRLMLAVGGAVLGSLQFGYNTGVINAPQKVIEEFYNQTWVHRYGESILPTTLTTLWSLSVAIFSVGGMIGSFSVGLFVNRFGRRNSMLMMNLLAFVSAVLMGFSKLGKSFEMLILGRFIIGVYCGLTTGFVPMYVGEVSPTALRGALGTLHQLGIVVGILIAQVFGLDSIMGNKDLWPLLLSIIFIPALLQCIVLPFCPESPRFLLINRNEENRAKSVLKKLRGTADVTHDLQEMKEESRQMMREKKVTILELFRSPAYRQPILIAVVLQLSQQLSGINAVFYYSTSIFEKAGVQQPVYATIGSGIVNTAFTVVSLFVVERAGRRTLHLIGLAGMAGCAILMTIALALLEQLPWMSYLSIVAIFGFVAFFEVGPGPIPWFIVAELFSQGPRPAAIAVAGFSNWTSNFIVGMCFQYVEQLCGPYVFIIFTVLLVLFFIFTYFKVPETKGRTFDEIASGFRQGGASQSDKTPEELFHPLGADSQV

c1cncc(CCNCc2cccc(-c3csc(-c4nc5ccccc5[nH]4)c3)c2)c1
inhibition [1]: 4.04%
inhibition [2]: 4.06%
inhibition [3]: 2.64%

Cc1[nH]c(C)c([N+](=O)[O-])c(=O)c1-c1ccc(Oc2ccccc2)cc1
inhibition [1]: -1.81%
inhibition [2]: 0.5%
inhibition [3]: -1.98%

Cc1cc2nc(-c3ccc(SCC(=O)Nc4ccc5c(c4)OCCO5)nc3)[nH]c2cc1C
inhibition [1]: 0.8%
inhibition [2]: -0.74%
inhibition [3]: -4.17%

CO/C(=C\C=C\c1cc2cc(Cl)c(Cl)cc2[nH]1)C(=O)NCCCN1CCN(c2cccc(CCO)c2)CC1
inhibition [1]: -0.14%
inhibition [2]: 1.35%
inhibition [3]: -0.1%

CC1CN(Cc2ccccc2)CCN1c1ccc(NC(=O)c2cccs2)cc1 (centres undefined)
inhibition [1]: 10.9%
inhibition [2]: 12.3%
inhibition [3]: 10.8%

CCCCN1CCN(CCCCNc2c3ccccc3nc3ccccc23)CC1
inhibition [1]: 36.8%
inhibition [2]: 43.1%
inhibition [3]: 22%

CCN1CCN(CC(O)CNC(=O)Nc2ccc(Cl)cc2)CC1 (centres undefined)
inhibition [1]: 8.67%
inhibition [2]: 8.82%
inhibition [3]: 6.63%

Cc1cccc(C)c1C1CCN(CCCCNC(=O)c2cc3ccccc3[nH]2)CC1
inhibition [1]: 1.79%
inhibition [2]: 0.17%
inhibition [3]: 0.3%

CCCCCCCN1CC[C@@H](CCCc2ccnc3ccc(OCCC4CCNCC4)cc23)[C@@H](CC)C1
inhibition [1]: 7.73%
inhibition [2]: 7.46%
inhibition [3]: 6.53%

Nc1nc(N)c2c(Cl)c(N3CCOCC3)ccc2n1
inhibition [1]: 36.1%
inhibition [2]: 39.5%
inhibition [3]: 34.6%

Cc1ccccc1CCNC(=O)c1cnc(N2CCN(c3ccncc3)CC2)c(Cl)c1
inhibition [1]: 79%
inhibition [2]: 81.9%
inhibition [3]: 84.2%

COc1cc(Nc2ncc3c(C)nc(-c4cc5ccccc5[nH]4)n3n2)cc(OC)c1OC
inhibition [1]: 4.94%
inhibition [2]: 5.87%
inhibition [3]: 2.06%

CCCc1cc2c3c(N)nc(N)nc3ccc2n1C(CC)CC
inhibition [1]: 46.3%
inhibition [2]: 54.9%
inhibition [3]: 42.6%

CN(C)c1ccc(CN2CCCCC(NC(=O)c3cc(-c4ccccc4Cl)cs3)C2)cc1 (centres undefined)
inhibition [1]: 2.84%
inhibition [2]: 2.86%
inhibition [3]: 4.6%

CC(C)c1cc(Oc2c(I)cc(CCCc3ncc[nH]3)cc2I)ccc1O
inhibition [1]: 9.35%
inhibition [2]: 9.42%
inhibition [3]: 6.8%

N=C(N)Nc1nc(-c2cccc(NC(=O)CCCCCCCON3C(N)=NC(N)=NC34CCCCC4)c2)cs1
inhibition [1]: 2.45%
inhibition [2]: 4.13%
inhibition [3]: 3.75%

COc1ccc(C2CCN(CCCCNC(=O)c3ccc(NC(=O)c4ccc(Cl)cc4)cc3)C2)c(OC)c1 (centres undefined)
inhibition [1]: -0.08%
inhibition [2]: 0.01%
inhibition [3]: 0.7%

CCOc1ccc(C2CCN(CCN3CCC(NC(=O)c4ccc(-c5ccc(C(F)(F)F)cc5)cc4)CC3)CC2)c(OCC2CC2)c1
inhibition [1]: 3.99%
inhibition [2]: 3%
inhibition [3]: 2.81%

COc1cc(CNC[C@@H](O)[C@H](Cc2ccccc2)NC(=O)c2cc(C3CCCC3)cc(N3CCCCS3(=O)=O)c2)cc(OC)c1
inhibition [1]: 5.15%
inhibition [2]: 5.6%
inhibition [3]: 6.05%

O=C(Nc1ccccc1)N(Cc1cccc(-c2ccc(CNCc3ccc4c(c3)OCO4)cc2)c1)C1CCN(Cc2ccccc2)CC1
inhibition [1]: 2.89%
inhibition [2]: 4.07%
inhibition [3]: 2.52%

OC(COc1ccccc1-c1nc2ccccc2o1)CN1CCCN(CCc2ccccc2)CC1 (centres undefined)
inhibition [1]: -0.28%
inhibition [2]: -1.19%
inhibition [3]: -0.36%

COc1cc([N+](=O)[O-])ccc1NC(=O)c1cc(Cl)ccc1O
inhibition [1]: 7.76%
inhibition [2]: 6.83%
inhibition [3]: 7.02%

O=C(/C=C/c1ccc(Cl)c(Cl)c1)NC1CCC(CN2CCC(c3c[nH]c4ccncc34)CC2)CC1 (centres undefined)
inhibition [1]: 0.22%
inhibition [2]: 0.56%
inhibition [3]: 0.65%

Cc1cc(=NN=Cc2ccccc2F)c2ccccc2[nH]1
inhibition [1]: 1.11%
inhibition [2]: 4.77%
inhibition [3]: 1.44%

CCN(CC)CCn1c(=N)n(CC(=O)c2ccc(-c3ccccc3)cc2)c2ccccc21
inhibition [1]: 0.58%
inhibition [2]: 1.91%
inhibition [3]: 2.35%

CC(CON1C(N)=NC(N)=NC1(C)C)c1ccc(Cl)cc1Cl (centres undefined)
inhibition [1]: 23.2%
inhibition [2]: 37.1%
inhibition [3]: 24.2%

CN1C(=O)C(=O)N(CCCCCONC(=N)N)C1=S
inhibition [1]: 9.86%
inhibition [2]: 6.2%
inhibition [3]: 9.97%

Cc1ccc(OCCCON2C(=N)N=C(N)NC2(C)C)cc1C
inhibition [1]: 2.79%
inhibition [2]: 2.67%
inhibition [3]: 1.46%

COc1ccc(CNC(=O)NC2CCN(c3ccnc(Nc4ccc(OC)cc4)n3)C2)cc1 (centres undefined)
inhibition [1]: 1.61%
inhibition [2]: 1.7%
inhibition [3]: 1.82%

CS(=O)(=O)NCCCNCc1ccc(-c2ccc(-c3nc4cc(F)ccc4[nH]3)s2)cc1
inhibition [1]: -2.43%
inhibition [2]: -1.55%
inhibition [3]: -2.09%

CN(C)c1ccc(-c2csc(C(=O)NC3CCN(Cc4ccc(C(C)(C)C)cc4)C3)c2)cc1 (centres undefined)
inhibition [1]: 5.6%
inhibition [2]: 5.58%
inhibition [3]: 5.56%

O=C(Nc1cccc(-c2cccc(-c3ccc(F)cc3)n2)c1)c1ccc([N+](=O)[O-])o1
inhibition [1]: 9.83%
inhibition [2]: 11.4%
inhibition [3]: 1.35%

CC1CN(Cc2cccc(-c3ccc(-c4nc5cc(F)ccc5[nH]4)cc3)c2)CC(C)O1 (centres undefined)
inhibition [1]: 3.14%
inhibition [2]: 1.73%
inhibition [3]: 2.23%
